Assay [1] is described as follows: qHTS profiling for inhibitors of Plasmodium falciparum proliferation (AID 504749).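 For activity, negative = inhibition: 0% = DMSO vehicle and full inhibition = artemisinin control.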 For all read-outs here: nearly all actives have a fitted effect of over 60% in size. The note with it: P. falciparum in erythrocytes, SYBR Green DNA, 72 h; for activity, negative = inhibition: at 28.7 µM (top of the series). The procedure, abridged: (§1)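 SYBR Green fluorescence of parasite DNA, read after lysis and overnight dark incubation, measured growth over 72 h in erythrocyte culture at 0.3% parasitemia and 2.5% hematocrit. Data normalised to DMSO and 0.29 uM artemisinin, with plate-drift correction.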
(In qHTS, concentration-response curves come from the screen itself.)

The subject of assay [2] is 7G8. The description is as above. The note with it: P. falciparum in erythrocytes, SYBR Green DNA, 72 h; series mostly up to 28.7 µM. The procedure, abridged:
as §1

Assay [3] deals with AS120. The assay is described as above. The note with it: P. falciparum in erythrocytes, SYBR Green DNA, 72 h; series mostly up to 28.7 µM. Put shortly: as §1
In assay [4] the test system is CP192. The assay is described as above. Conditions: P. falciparum in erythrocytes, SYBR Green DNA, 72 h; series mostly up to 28.7 µM. The procedure, abridged:
as §1

The subject of assay [5] is CP201. Described as above. The note with it: P. falciparum in erythrocytes, SYBR Green DNA, 72 h; series mostly up to 28.7 µM. Put shortly:
as §1

The test system of assay [6] is CP217. Described as above. The note with it: P. falciparum in erythrocytes, SYBR Green DNA, 72 h; series mostly up to 28.7 µM. The procedure, abridged:
as §1

In assay [7] the test system is 3D7. The assay is described as above. Conditions: P. falciparum in erythrocytes, SYBR Green DNA, 72 h; series mostly up to 28.7 µM. The procedure, abridged: as §1
For assay [8], the system named is AA1029. Described as above. The note with it: P. falciparum in erythrocytes, SYBR Green DNA, 72 h; series mostly up to 28.7 µM. Put shortly: as §1
In assay [9] the test system is ATS95. Described as above. Conditions: P. falciparum in erythrocytes, SYBR Green DNA, 72 h; series mostly up to 28.7 µM. Put shortly:
as §1

In assay [10] the test system is CP211. The description is as above. The note with it: P. falciparum in erythrocytes, SYBR Green DNA, 72 h; series mostly up to 28.7 µM. The procedure, abridged:
as §1

The test system of assay [11] is CP237. The description is as above. Conditions: P. falciparum in erythrocytes, SYBR Green DNA, 72 h; series mostly up to 28.7 µM. The procedure, abridged: as §1
For assay [12], the system named is ATS189. Described as above. The note with it: P. falciparum in erythrocytes, SYBR Green DNA, 72 h; series mostly up to 28.7 µM. The procedure, abridged: as §1
For assay [13], the system named is C2A. Described as above. The note with it: P. falciparum in erythrocytes, SYBR Green DNA, 72 h; series mostly up to 28.7 µM. Put shortly: as §1
Assay [14] has as its system CP185. The description is as above. The note with it: P. falciparum in erythrocytes, SYBR Green DNA, 72 h; series mostly up to 28.7 µM. Put shortly:
as §1

Assay [15] relates to CP194. Described as above. Conditions: P. falciparum in erythrocytes, SYBR Green DNA, 72 h; series mostly up to 28.7 µM. The procedure, abridged: as §1
Assay [16] concerns CP215. The description is as above. Conditions: P. falciparum in erythrocytes, SYBR Green DNA, 72 h; series mostly up to 28.7 µM. Put shortly:
as §1

The test system of assay [17] is CP191. Described as above. The note with it: P. falciparum in erythrocytes, SYBR Green DNA, 72 h; series mostly up to 28.7 µM. Put shortly:
as §1

Assay [18] has as its system CP203. The assay is described as above. Conditions: P. falciparum in erythrocytes, SYBR Green DNA, 72 h; series mostly up to 28.7 µM. The procedure, abridged: as §1

Results filed as inconclusive are left out. Unmarked numbers belong to inactive results. The source made the active and inactive calls. Calls come from the whole dose curve; as a rule, active = well fitted inhibition curve with a large enough effect; inconclusive = small, poorly fitted or top-dose-only effect; inactive = flat fitted curve, though single readings scatter.
Potency is the fitted concentration of half-maximal effect.

On to `C=C(CC)C(=O)c1ccc(OCC(=O)O)c(Cl)c1Cl`, for which the Potency in [1] (parasite line A) is 12.6 µM (active); in assay [2], 14.1 µM (active); in [3] it was 12.6 µM (active). For the same compound, the Potency entry in [4], in [5] and in assay [6] was “inactive” throughout.
Consider `CCCCc1nc(Cl)c(CO)n1Cc1ccc(-c2ccccc2-c2nn[nH]n2)cc1`, for which the Potency was 12.6 µM (active) in [1] (parasite line B); 5.62 µM (active) in assay [7]; 6.31 µM (active) in [2]; 10 µM (active) in [8]; 8.91 µM (active) in assay [3]; 12.6 µM (active) in assay [9]. For the same compound, the Potency was 6.75 µM (active) in assay [10] and 12.6 µM (active) in [6]. For the same compound, the Potency result in [11] was “inactive”.
On to `Oc1ccc(Cl)c2cccnc12`, for which the activity, negative = inhibition in [1] (parasite line A) was -27%. In addition, the Potency result in assay [8], in assay [3], in assay [12], in assay [9], in assay [13] and in assay [14] was “inactive” in each case. The Potency result in [4], in assay [15], in [5], in assay [10], in assay [16] and in assay [6] was “inactive” each time.
Consider `CCN(CC)CCNC(=O)COc1ccc(Cl)cc1`, for which the Potency entry in assay [7], in assay [13], in assay [17], in assay [4], in assay [5] and in assay [18] was “inactive” in each case. The Potency entry in [10] and in assay [16] was “inactive” each time. Further, the Potency in assay [3] is 12.6 µM (active).
For the compound `O=C1[C@H]2CCCC[C@H]2C(=O)N1CCCCN1CCN(c2nsc3ccccc23)CC1`, the activity, negative = inhibition in [1] (parasite line A) was -3.99%; in [1] (parasite line B), 7.58%. For the same compound, the Potency result in [8], in assay [3], in [12], in assay [9], in [14] and in [4] was “inactive” in each case. For the same compound, the Potency result in assay [15], in [5], in assay [18], in assay [10], in assay [16] and in [6] was “inactive” in each case.
On to `COC(=O)[C@H]1[C@H]2C[C@H]3c4[nH]c5ccccc5c4CCN3C[C@H]2CC[C@@H]1O`, for which the Potency result in [4], in assay [15], in assay [5], in [18], in assay [10] and in assay [16] was “inactive” throughout.
As to `c1ccc(-c2ccc(C(c3ccccc3)n3ccnc3)cc2)cc1` (stereo not drawn), the Potency in assay [1] (parasite line B) is 11.2 µM (active); in [2], 2 µM (active); in assay [3], 3.98 µM (active); in assay [12], 8.91 µM (active); in assay [14], 10 µM (active); in assay [17], 11.2 µM (active). Moreover, the Potency was 10.7 µM (active) in assay [4]; 15.1 µM (active) in [18]; 19 µM (active) in [10]; 15.1 µM (active) in assay [16]; 8.91 µM (active) in [6]; 8.91 µM (active) in assay [11].
Consider `O=C(CCCN1CCC(O)(c2ccc(Br)cc2)CC1)c1ccc(F)cc1`, for which the Potency in assay [7] is 5.62 µM (active); in assay [2], 2.82 µM (active); in assay [9] it was 3.16 µM (active). Moreover, the Potency result in assay [5] and in assay [10] was “inactive” each time.
Consider `CN(C)CC/C=C1\c2ccccc2Sc2ccc(Cl)cc21`, for which the Potency is 8.91 µM (active) in assay [1] (parasite line B), 12.6 µM (active) in assay [2], 11.2 µM (active) in assay [3] and 11.2 µM (active) in [9]. In addition, the Potency entry in assay [7], in [4] and in [5] was “inactive” each time.
As to `CN(C)C(=S)SC(=S)N(C)C`, the Potency was 11.2 µM (active) in [7]; 6.31 µM (active) in [2]; 12.6 µM (active) in assay [3]; 7.57 µM (active) in assay [4]; 10 µM (active) in assay [11].
On to `CCCCCCCCCCCCCCNCCO`, for which the Potency in assay [1] (parasite line A) is 10 µM (active); in assay [2] it was 10 µM (active); in [3], 12.6 µM (active); in assay [11] it was 4.47 µM (active). Moreover, the Potency result in [9], in [4], in [15], in assay [5], in assay [10] and in assay [6] was “inactive” in each case.
In the case of `Clc1ccc2c(c1)CCc1cccnc1C2=C1CCNCC1`, the activity, negative = inhibition is -8.94% in assay [1] (parasite line A) and -21.2% in assay [1] (parasite line B). The Potency entry in assay [13] and in assay [14] was “inactive” each time.
Regarding `CN1CCC[C@@H]1c1cccnc1`, the activity, negative = inhibition in assay [1] (parasite line A) was 3.02%. Further, the Potency entry in assay [7], in [2], in assay [8], in assay [3], in [12] and in assay [9] was “inactive” throughout. Further, the Potency entry in assay [13], in [14], in assay [17], in [4], in assay [15] and in assay [5] was “inactive” each time. The Potency entry in assay [18], in [10], in assay [16], in assay [6] and in assay [11] was “inactive” in each case.
`NC(CS)C(=O)O` (stereo not drawn): the Potency in assay [2] was 1.78 µM (active); in assay [8], 15.8 µM (active); in assay [9] it was 12.6 µM (active); in [17], 10 µM (active). Further, the Potency result in assay [14], in assay [4], in assay [5] and in [10] was “inactive” each time.
Turning to `CCOC(=O)/C=C(C)/C=C/C=C(C)/C=C/c1c(C)cc(OC)c(C)c1C`, the Potency in assay [2] was 12.6 µM (active). The Potency result in assay [4], in assay [15], in assay [5], in assay [18], in assay [10] and in assay [16] was “inactive” throughout. The Potency result in assay [11] is “inactive”.
In the case of `COc1ccc(C2C(=O)c3ccccc3C2=O)cc1`, in [1] (parasite line A), the activity, negative = inhibition is 3.83%. Besides, the Potency entry in assay [7], in assay [2], in assay [8], in assay [3], in [12] and in assay [9] was “inactive” in each case. The Potency result in assay [13], in [14], in assay [17], in [4], in assay [15] and in [5] was “inactive” each time. Also, the Potency entry in [10], in assay [16], in assay [6] and in [11] was “inactive” each time.
Take `CCCOC(C(=O)OC1CCN(C)CC1)(c1ccccc1)c1ccccc1`: the activity, negative = inhibition in [1] (parasite line A) was -18.3%. Further, the Potency in [2] was 11.2 µM (active). The Potency result in [4], in [5] and in [18] was “inactive” in each case.
Regarding `Oc1ccc(O)cc1`, the Potency in assay [7] was 8.91 µM (active). In addition, the Potency entry in [8], in [12], in assay [9], in assay [14], in [17] and in [5] was “inactive” each time.
For the compound `COc1cccc(CCc2ccccc2OCC(CN(C)C)OC(=O)CCC(=O)O)c1` (stereo not drawn), the Potency in [1] (parasite line B) is 6.31 µM (active); in [7], 10 µM (active); in [2], 0.631 µM (active); in assay [8] it was 3.98 µM (active); in assay [3], 4.47 µM (active); in [12], 5.62 µM (active). Also, the Potency in assay [9] is 5.62 µM (active); in [13] it was 10 µM (active); in [14] it was 8.91 µM (active); in assay [4], 16.9 µM (active); in assay [15], 4.78 µM (active); in [10] it was 7.57 µM (active). For the same compound, the Potency is 8.49 µM (active) in [16], 7.94 µM (active) in assay [6] and 1.12 µM (active) in assay [11].
